Compound activity as filed in PubChem BioAssay.
Only some compounds are listed: those with a hit (about 2.6% of all), similar ones and a draw of the others.
LMP1 NFkB inh: EBV LMP1-driven NF-kappaB luciferase reporter inhibitors, primary screen, cell-based, luminescence, single point | LMP1-induced NF-kappaB luciferase reporter cells | inhibition, % at 12.5 µM | actives 0.69% (n = 350,000); in the data active = inhibition above about 41%; inconclusive = no clear call, values can overlap the other calls;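 also: 0% = neutral control wells and 100% = reference inhibitor control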
aDG glyco act: activators of alpha-DG glycosylation, primary screen, uHTS, Pro5-aDG cells, AlphaScreen | alpha-DG glycosylation AlphaScreen (IIH6); 0% Pro5, 100% B10-LARGE cell signal | activation, % at 10 µM | actives 0.22% (n = 360,000);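 active = activation of at least 8% versus controls, or a plate z-score of at least 8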;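 also: Pro5 are CHO cells carrying HIG-tagged alpha-DG that lacks glycosylation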
LGR2 inh: inhibitors of bursicon-induced LGR2 CRE-luciferase signal, primary screen, cell-based, HEK293, CRE-luciferase reporter, bursicon stimulation; Drosophila bursicon receptor LGR2 (rickets); bursicon-stimulated, 4 h; AID 720647, 2013; inhibition, % at 9.99 µM; actives 0.35% (n = 380,000);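 active = drop in luminescence signal, shown as inhibition above about 50% in the replicate tests, limit read from the data, passing the limit was not always enough; inconclusive = probably only some replicates passing the limit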;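 also: agonist challenge used bursicon conditioned medium at about half maximal strength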
TWEAK-Fn14 inh: inhibitors of TWEAK-Fn14 signaling, primary screen, luciferase reporter cells, uHTS; TWEAK-stimulated Fn14 reporter cells, luciferase luminescence, 8 h; inhibition, % at 10 µM; actives 2% (n = 360,000); in the data active = inhibition above about 50%
TROY NFkB inh: inhibitors of TROY-driven NF-kB signaling, primary screen, Q293 LMP1-TROYcd cells, NF-kB luciferase, uHTS; Q293 LMP1-TROYcd NF-kB luciferase reporter, 4 h; inhibition, % at 10 µM; actives 0.98% (n = 360,000); AID 1347056, 2019;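 active = compounds whose plate-normalised and pattern-corrected inhibition of the luciferase reporter signal at the single screening dose is 50% or more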
HSP90 inh: HSP90 inhibitors, primary screen, cell lysate, luminescence | Heat shock protein HSP 90 (rabbit reticulocyte lysate; luciferase refolding) | Rabbit reticulocyte lysate, luciferase refolding luminescence, 3 h | inhibition, % at 5.6 µM | actives 0.91% (n = 290,000) | AID 1789, 2009;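 active = inhibition above the screen-wide mean plus 3 SD, computed separately per campaign, cut at about 16% in these data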;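 also: 0% = DMSO wells and 100% = 60 µM geldanamycin wells; inhibitors lower the luminescence because luciferase stays unfolded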
HSP90 confirm: HSP90 inhibitors, confirmation, cell lysate, luminescence; shares compounds with HSP90 inh; rabbit reticulocyte lysate, luciferase refolding luminescence, 3 h; inhibition, % at 5.9 µM; actives 64% (n = 2,300); in the data active = inhibition above about 18%;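 also: 0% = vehicle wells and 100% = reference inhibitor wells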
luciferase ctr: firefly luciferase inhibitors, HSP90 counter-screen, confirmation, artefact control for HSP90 inhibitor project, biochemical, luminescence, triplicate; shares compounds with HSP90 inh; purified native firefly luciferase; inhibition, % at 5.9 µM; actives 48% (n = 2,300); AID 1847, 2009;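 active = inhibition above the mean inhibition of all tested sample wells plus 3 SD, cut at about 10% in these data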;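 also: 0% = DMSO with luciferase and 100% = wells lacking luciferase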
Target sequence (P08659 whole entry, looked up): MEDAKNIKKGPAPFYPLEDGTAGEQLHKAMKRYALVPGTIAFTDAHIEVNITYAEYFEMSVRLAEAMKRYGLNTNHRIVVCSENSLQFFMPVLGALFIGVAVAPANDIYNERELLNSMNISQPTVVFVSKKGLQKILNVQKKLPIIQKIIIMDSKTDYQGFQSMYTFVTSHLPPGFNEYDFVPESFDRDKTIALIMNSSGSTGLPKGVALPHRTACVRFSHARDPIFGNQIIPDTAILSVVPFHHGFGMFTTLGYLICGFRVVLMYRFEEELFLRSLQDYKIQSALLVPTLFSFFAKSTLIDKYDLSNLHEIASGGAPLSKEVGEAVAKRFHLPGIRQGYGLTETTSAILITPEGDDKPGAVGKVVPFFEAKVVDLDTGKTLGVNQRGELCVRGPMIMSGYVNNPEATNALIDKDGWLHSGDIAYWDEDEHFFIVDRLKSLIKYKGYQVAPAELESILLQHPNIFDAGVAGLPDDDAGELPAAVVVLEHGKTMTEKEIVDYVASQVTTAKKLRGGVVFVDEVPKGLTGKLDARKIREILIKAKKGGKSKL
* hit, by the source's call; ? = inconclusive; nt = not tested or not shown.

SMILES	LMP1 NFkB inh	aDG glyco act	LGR2 inh	TWEAK-Fn14 inh	TROY NFkB inh	HSP90 inh	HSP90 confirm	luciferase ctr
O=C(Nc1cccc2ccccc12)NC1CCCCC1	6	0	-6	-11	-3	-4	nt	nt
CC(=O)NC1=NN(c2ccccc2)C(=O)C1	-8	0	nt	2	11	18*	-7	-11
COCCCN=Cc1c(C)[nH]n(-c2ccc(Br)c(C)c2)c1=O	-2	0	16	65*	71*	18*	42*	38*
O=C(Nc1ccc(CN2CCOCC2)cc1)c1cc2ccccn2n1	?	0	78*	87*	69*	45*	61*	41*
COc1ccc(S(=O)(=O)N(C)C[C@@H]2Oc3ccc(NS(=O)(=O)c4ccccc4)cc3CC(=O)N([C@H](C)CO)C[C@@H]2C)cc1	nt	nt	-8	nt	nt	nt	nt	nt
C=CCn1c(C)cc(C(=O)CN2NS(=O)(=O)c3ccccc3C2=O)c1C	-27	0	-95	40	69*	35*	36*	12*
c1ccc(-n2cnc3cc(NCc4ccncc4)ccc32)cc1	7	0	nt	45	38	-2	nt	nt
COc1ccc(OC(C)C(=O)Nc2cccc(OC)c2)cc1 (configuration not stated)	-5	0	nt	17	12	17*	-8	-8
COc1ccc(NC(=O)N2CCCc3ccccc32)cc1OC	5	0	-6	7	39	-3	nt	nt
Nc1nc(-c2ccc(F)cc2)cc(C(F)(F)F)n1	1	0	nt	-2	-8	8	nt	nt
CCN(C(=O)COC(=O)Cc1cccc2ccccc12)C1CCS(=O)(=O)C1 (configuration not stated)	2	0	-4	-13	10	nt	nt	nt
O=C(Nc1ccc2[nH]ccc2c1)c1ccccc1	27	0	-16	-11	-43	44*	56*	30*
CC(=O)Nc1cccc(NC(=O)C2CCCN2C(=O)Nc2cccc(C)c2)c1 (configuration not stated)	-4	0	nt	0	-1	1	nt	nt
O=C1c2ccccc2C(=O)c2[nH]c(=O)[nH]c21	89*	1	35	45	54*	24*	19*	-10
Clc1ccc(-n2ncc3c(NCCN4CCOCC4)ncnc32)cc1	20	0	nt	83*	67*	44*	50*	42*
C[C@@H]1CN([C@H](C)CO)C(=O)c2c(c3ccccc3n2C)-c2ccccc2CO[C@@H]1CN(C)Cc1cccc(O)c1	nt	nt	13	nt	nt	nt	nt	nt
O=C(Nc1ccc(Br)cn1)c1coc(=O)c(Br)c1	-3	0	nt	-15	-27	30*	21*	-6
CCN(Cc1ccccc1)c1ccc(/C=C(\C#N)c2ccccn2)cc1	-48	0	-97	-1	-11	0	nt	nt
COc1ccc(C)cc1NC(=O)NCc1ccc(F)cc1	-4	1	1	9	3	-2	nt	nt
C[C@H](CO)N1C[C@H](C)[C@@H](CN(C)C(=O)Nc2ccc(N3CCN(C)CC3)cc2)OCc2cnnn2CCCC1=O	-3	0	5	3	22	nt	nt	nt
CC1=CC(C)(C)Nc2ccc(OC(=O)c3cccnc3)cc21	-15	0	0	29	23	13	nt	nt
Cc1cccc(C(=O)N2CCCC(Nc3ccc(C)c(C)c3)C2)n1 (configuration not stated)	2	0	16	5	-4	-3	nt	nt
COc1cc(/C=C/[N+](=O)[O-])ccc1OCc1cccc(C(=O)O)c1	nt	nt	nt	nt	nt	63*	51*	2
C[C@@H]1CN([C@@H](C)CO)C(=O)c2cc(NC(=O)c3ccccc3)ccc2O[C@@H](C)CCCCO[C@@H]1CN(C)C(=O)Nc1ccccc1	nt	nt	5	nt	nt	nt	nt	nt
CC(C)C(NC(=O)CN1C(=O)c2ccccc2S1(=O)=O)C(C)C	0	0	-19	0	-21	2	nt	nt
SMILES	LMP1 NFkB inh	aDG glyco act	LGR2 inh	TWEAK-Fn14 inh	TROY NFkB inh	HSP90 inh	HSP90 confirm	luciferase ctr
C[C@@H]1CN([C@H](C)CO)S(=O)(=O)c2ccc(C3=CCCCC3)cc2O[C@@H]1CN(C)C(=O)Nc1ccc2c(c1)OCO2	nt	nt	2	nt	nt	nt	nt	nt
O=C(C[C@H]1CC[C@H](NS(=O)(=O)c2ccccc2)[C@H](CO)O1)N1CCc2ccccc2C1	nt	nt	-5	nt	nt	nt	nt	nt
O=C(COC(=O)c1ccc(N2CCCC2=O)cc1)c1ccccc1	-21	0	-41	24	-22	18*	27*	-23
CC1CCN(c2nc3ccc(C(=O)NCCCN4CCCCC4)cc3s2)CC1	-95	2	-68	-2	-58	9	nt	nt
O=C(Cn1c(=O)oc2ccccc21)Nc1ccc(Br)cc1	-5	0	-10	2	-1	-2	nt	nt
OC[C@H]1[C@@H](c2ccccc2)C2(CN(Cc3nccs3)C2)N1CCC(F)(F)F	nt	nt	-16	nt	nt	nt	nt	nt
Cc1cccc(/C=N/Nc2ccc3ccccc3n2)c1	74*	0	79*	93*	84*	66*	85*	84*
COc1ccccc1C(=O)N(Cc1ccccc1)c1ccc(C)cc1	-5	0	-5	-4	3	57*	-7	-11
CC(=O)N(C1=C(N2CCOCC2)C(=O)c2ccccc2C1=O)c1ccc(C(=O)O)cc1	3	0	3	18	14	24*	6	1
O=C(O)COc1ccccc1/C=N/NC(=O)c1cc(-c2ccc(F)cc2)nc2ccccc12	7	3	7	-8	-17	17*	25*	8
CC(=O)c1sc(NC(=O)c2ccc(C(C)(C)C)cc2)nc1C	-34	0	-41	20	-7	30*	9	-5
O=C(Nc1ccc(Cl)cc1)Nc1cccc(C(=O)O)c1	62*	0	92*	11	-56	78*	89*	87*
Cc1ccccc1C(=O)Nc1ccc2c(c1)OCO2	4	0	nt	44	-4	22*	36*	15*
CCOc1ccc(Nc2nc(-c3sc(N)nc3C)cs2)cc1	-2	0	-15	-16	-12	20*	1	-21
COc1ccc(/C=C/C(=O)c2ccc3c(c2)OCCO3)cc1[N+](=O)[O-]	19	0	nt	37	-34	4	nt	nt
